# Measurements published in PubChem BioAssay AID1345085 (National Center for Advancing Translational Sciences (NCATS), 2018).
# Inconclusive results are not listed. Values without a mark were called inactive. The source made the active and inactive calls. Calls follow the shape of the dose curve; as a rule, active = well fitted cell-killing curve with a large enough effect; inconclusive = small, poorly fitted or top-dose-only effect, or effect the other way; inactive = no such curve, though single readings can be large or run the other way.
# Tested on: JEG-3
# Assay: Confirmatory qHTS for gynecologic anti-cancer compounds from libraries of approved drugs and bioactive compounds; also: nearly all actives have a fitted effect of over 55% in size
# Conditions: gynecologic cancer cell panel viability, ATPlite luminescence, 48 h; series mostly up to 57.6 µM; activity change, negative = viability loss: at the top concentration
# Text: National Center for Advancing Translational Sciences [NCATS] Assay Overview: Chemotherapeutic drug responses vary from cancer to cancer and from patient to patient. These variations could be caused by a number of factors including patient genomic background, tumor mutations, tumor heterogeneity, and aspects of drug treatment. Chemotherapeutic drug resistance is also a common issue and can lead to ineffective treatment and patient death. Here we have profiled the cell killing effects of thousands of compounds to characterize the responses in three gynecological cancers, identify cancer-selective compounds, and understand the diversity of responses to these compounds from pan-cancer suppressors to single cell line selective compounds. In this assay, we screened a 7,914 compound drug library that included approved drug and bioactive compounds in six ovarian, three cervical, and two placental cancer cell lines using the ATPlite assay for cell viability. ATPlite is a luminescence based assay reliant on the conversion of a luciferase substrate to light in the presence of ATP. As a cytotoxic compound will suppress growth and decrease the number of cells, the concentration of ATP will decrease, and less light signal will be detected in the well. Hits were selected from the primary screen for follow-up confirmation. For the confirmation screens, the ovarian cancer cell lines included CAOV-3, SK-OV-3, SW 626, ES-2, PA-1, and TOV-21G. The cervical cancer cell lines included HeLa, Ca Ski, and C-33 A. The placental cancer cell lines included JEG-3 and JAR. HEK 293T cells were used as the control cell line to determine the selectivity index. The ATPlite assay was used to determine the IC50 values.
# Assay Protocol Summary: 1,000 cells in 4 uL of media were dispensed into white, solid bottom 1536-well plates using a Multidrop Combi (Thermo Scientific). The Assay plates were incubated for 16 hours at 37 C with 5% CO2 in assay plates, followed by the addition of 23 nL of DMSO or drug dissolved in DMSO. . Each compound was assayed in 11 concentrations (1:3 dilution) from 57.5 uM to 0.977 nM, using the automated Wako 1536 Pin Tool workstation and incubated at 37 C with 5% CO2 48 hours. 4 uL of ATPlite, the ATP monitoring reagent, was then added to the each well of the assay plates using the Multidrop Combi reagent dispenser followed by incubation for 15 minutes at room temperature. The resulting luminescence was measured using the ViewLux plate reader.
# % is scaled to controls: 0 for no effect and ±100 for the full control effect; potency is read from the fitted curve at half-maximal effect.
Compound,Potency,"activity change, negative = viability loss"
C=C(C)[C@H]1Cc2c(ccc3c2O[C@@H]2COc4cc(OC)c(OC)cc4[C@@H]2C3=O)O1,27.3 nM (active),
Cc1sc2c(c1C)C(c1ccc(Cl)cc1)=NC(CC(=O)OC(C)(C)C)c1nnc(C)n1-2 (centres undefined),1930 nM (active),
O=C(O)Cc1ccccc1,,3.89%
CCN1CCN(C(=O)Cc2ccc(Nc3ncc(F)c(Nc4ccc(C(=O)Nc5ccccc5Cl)cc4)n3)cc2)CC1,,-5.82%
C[C@]12CC[C@H]3[C@@H](CCC4=CC(=O)CC[C@@H]43)[C@@H]1CC[C@@H]2OC(=O)CCc1ccccc1,,10%
CCC(=O)O[C@H]1CC[C@H]2[C@@H]3CCC4=CC(=O)CC[C@]4(C)[C@H]3CC[C@]12C,,-32.1%
C/C=C(/C)C(=O)O[C@H]1C(C)=C2[C@H]([C@@H]1OC(=O)CCCCCCC)[C@@](C)(OC(C)=O)C[C@H](OC(=O)CCC)[C@@]1(O)[C@H]2OC(=O)[C@@]1(C)O,54.4 nM (active),
C[C@H]1CCC/C=C/C2C[C@H](O)C[C@H]2[C@H](O)/C=C/C(=O)O1 (some centres undefined),344 nM (active),
CCOc1ccccc1-n1c(C(C)N2CCN(C(=O)COc3ccc(Cl)cc3)CC2)nc2ccccc2c1=O (centres undefined),10900 nM (active),
